BAZ2B block: blocks human BAZ2B | Q9UIF8 | AlphaScreen BAZ2B-H3K14Ac peptide displacement | Potency, µM (titrated, usually from 114 µM), inactives show top-dose activity change, negative = inhibition, hits mostly inhibitors | hit rate 4.4% among 360,000 | AID 504333; also: % is scaled to controls: 0 for no effect and ±100 for the full control effect; nearly all actives have a fitted effect of over 60% in size
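BAZ2B 50 nM plus b-H3(5-23)K14Ac 50 nM, PBS pH 7.4/0.01% Tween-20, 30 min RT; compound added (max 110 uM), 30 min RT; streptavidin donor/Ni-chelate acceptor beads 10 ug/mL final, 20 min dark; AlphaScreen read.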
JMJD2A Tudor: blocks the human JMJD2A Tudor domain; Potency, µM (doses to about 114 µM), inactives show at the top dose activity change, negative = inhibition, actives largely listed as inhibitors; O75164; hit rate 4.4% among 390,000; AID 504339; AlphaScreen JMJD2A-Tudor / H3K4me3 peptide binding; also: % is scaled to controls: 0 for no effect and ±100 for the full control effect; nearly all actives have a fitted effect of over 50% in size
HP1b binding inh: HP1-beta chromodomain-methylated histone interaction inhibition; P83916; AlphaScreen HP1-beta / biotin-H3K9me3 peptide binding; Potency, µM (series often up to 114 µM), without a hit: at the top dose activity change, negative = inhibition, actives largely listed as inhibitors; hit rate 0.56% among 390,000; AID 540317; also: nearly all actives have a fitted effect of over 70% in size
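Compound inhibition of the preformed complex between 50 nM HP1-beta and 50 nM biotinylated H3K9me3 peptide was read by AlphaScreen. Buffer was PBS pH 7.4 with 0.01% Tween-20. Incubations ran 30 min at room temperature, with 10 ug/mL donor/acceptor beads.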
L3MBTL1 inh: L3MBTL1 (human) inhibition. Q9Y468. AlphaScreen L3MBTL1–H3K9me1 peptide binding. Potency, µM (top dose mostly 57.1 µM), without a hit: at the highest dose activity, negative = inhibition, hits mostly inhibitors. hit rate 0.66% among 230,000. AID 485360; also: % is scaled to controls: 0 for no effect and ±100 for the full control effect; nearly all actives have a fitted effect of over 60% in size
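Displacement of a biotinylated histone H3(1-15) peptide monomethylated at Lys9 (75 nM) from L3MBTL1 (50 nM) was measured by AlphaScreen after a 30 min room-temperature compound incubation; cefsulodin titration served as intraplate control.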
G9a block: G9a (human) methyltransferase inhibition; G9a H3K9 monomethylation, AlphaScreen, 2 h; Q96KQ7; Potency, µM (highest dose often 102 µM), for inactives: at the top dose activity, negative = inhibition, actives largely listed as inhibitors; hit rate 8.8% among 350,000; also: % is scaled to controls: 0 for no effect and ±100 for the full control effect; nearly all actives have a fitted effect of over 75% in size
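Methyltransferase reactions run at room temperature for 2 h (20 nM enzyme, 500 nM biotin-H3K9 peptide, 20 uM SAM) after a 15 min compound preincubation; product detected by AlphaScreen beads and anti-H3K9me1 antibody.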
GLS inhibitor: glutaminase GLS (human) inhibition | hit rate 0.21% among 410,000 | Potency, µM (titrated, usually from 45.5 µM), for the others: top-dose activity change, negative = inhibition, usual class: inhibitors | O94925 | AID 624170 | GLS enzymatic activity, qHTS titration; also: % is scaled to controls: 0 for no effect and ±100 for the full control effect
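Assay buffer: 45 mM KH2PO4 pH 8.2, 0.02% Tween-20. hKGA acts on L-glutamine (1 mM solution added); product glutamate is reported by an oxidase/peroxidase Amplex Red coupling, with fluorescence taken at baseline and 30 min.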
* hit, by the source's call; ? = inconclusive; · = no result shown; [ ] = remark or other dose. In the library only some 10% were active in any assay of this set; here they are far more common. Calls follow the shape of the dose curve; as a rule, active = well fitted curve in the direction sought with a large enough effect; inconclusive = small, poorly fitted or top-dose-only effect, or another doubt; inactive = no such curve, though single readings can be large; an effect the other way counts as inactive or inconclusive. Potency is read from the fitted curve at half-maximal effect.

SMILES | BAZ2B block | JMJD2A Tudor | HP1b binding inh | L3MBTL1 inh | G9a block | GLS inhibitor
Cc1cc(/C=N/NC(=O)C(=O)NCc2ccccn2)c(C)n1-c1cccc(Br)c1 | 50.1µM* | ? | 6.4% | -27.3% | 50.1µM* | -8.9%
COc1cc(C2/C(=C(/O)c3ccccc3)C(=O)C(=O)N2c2ccccn2)ccc1O (configuration not stated) | -20.4% | ? | 1.7% | -2.3% | -29.6% | 8.91µM*
CCCCC(=O)N1C/C=C\C(c2ccc(OC)cc2)N(Cc2ccc(F)cc2)C(=O)C1C (configuration not stated) | · | -12.4% | 27.0% | · | · | ·
CCOC(=O)CNC(=O)C12CC3CC(CC(C3)C1)C2 | -18.6% | -7.8% | 16.7% | -0.3% | 34.5%[12.7 µM] | 8.2%
CN(C(=O)CSc1nc(C2CCCC2)nc2c1c(=O)n(C)c(=O)n2C)c1ccccc1 | 23.6% | -9.7% | 42.5%[57 µM] | · | 2.4%[59 µM] | 0.6%
CSc1nsc(SCC(=O)NCc2ccc(C)cc2)n1 | 10.7% | -18.4% | 5.3% | 2.8% | -12.0% | 7.6%
CCC(=O)N1CCCc2cc(S(=O)(=O)N3CCC(C(=O)Nc4ccccc4CC)CC3)ccc21 | -9.8% | -21.3% | 4.3%[57 µM] | · | 17.0%[59 µM] | -9.4%
COc1ccc(NC(=O)N2CCN(c3cc(-c4noc(C)n4)ccc3C)CC2)c(OC)c1 | -8.6% | -30.3% | 35.3%[57 µM] | · | 12.3%[59 µM] | 29.0%
O=C(Nc1ccc(OC(F)F)cc1)c1cc(S(=O)(=O)N2CCCCC2)ccc1N1CCOCC1 | 28.2% | -1.6% | 28.9% | 28.3% | 15.8µM* | 0.0%
COCC(C)n1c(C)cc(C(=O)CSc2nc(C)c(C)c(C)n2)c1C (configuration not stated) | ? | -34.4% | 11.9% | · | -32.9%[12.7 µM] | 2.4%
CN1CCN(c2ncc3c(n2)CCN(Cc2ccccc2Cl)C3)CC1 | ? | 79.4µM* | -10.4% | · | ? | 7.1%
C=CCn1c(C(C)NC(=O)c2ccccc2C)n[nH]c1=S (configuration not stated) | -3.8% | 7.94µM* | 43.9% | -10.8% | 20µM* | 3.0%
O=C(O)c1ccc(-c2ccc(-c3ccccc3)cc2)o1 | · | · | · | · | 35.5µM* | ·
COc1ccc(C(NCC(=O)NC(C)c2ccc(Cl)cc2)c2ccccc2)cc1 (configuration not stated) | 79.4µM* | 25.1µM* | ? | · | 5.9%[2.33 µM] | 14.6%
CCCCC(=O)NC(=S)Nc1cccc(NC(=O)CC)c1 | 3.3% | -20.9% | 16.0% | 6.3% | 41.3%[0.0925 µM] | 39.6%
Cn1cc(S(=O)(=O)N2CCOCC2)cc1C(=O)Nc1ccc(Cl)c(C(F)(F)F)c1 | 0.7% | -9.5% | 28.1% | · | -2.0%[59 µM] | -2.1%
Cc1cc(Nc2cccc(Cl)c2C)n2nc(Cc3ccccc3)nc2n1 | -29.2% | -26.7% | 45.8% | · | 18.3%[59 µM] | 2.6%
CN(C)c1ncnc2ccc(-c3cccnc3)cc12 | · | · | · | · | 5.5%[0.501 µM] | ·
CC1CCCN(CCCCOc2cccc(Br)c2)C1 (configuration not stated) | 50.1µM* | 50.1µM* | -14.3% | -10.9% | ? | 4.4%
CS(=O)(=O)Nc1cccc(-c2nc(NCc3ccccc3)c3ccccc3n2)c1 | · | · | · | · | 3.3%[0.501 µM] | ·
CNC(=S)N/N=C/c1cn(CCOc2cccc(OC)c2)c2ccccc12 | ? | ? | ? | -17.1% | 44.7µM* | ?
CN1C(C(=O)Nc2ccc(F)cc2F)=CC(c2cccs2)=NS1(=O)=O | 5.6% | -17.6% | 53.5% | -7.7% | ? | -2.2%
COc1cc(CN2CCC(C(=O)N3CCN(c4ccccc4F)CC3)CC2)cc(OC)c1OC | 50.1µM* | 2.51µM* | ? | · | 25.1µM* | -3.4%
Cc1nc2[nH]c(=S)n(C)c(=O)c2nc1C | -11.3% | 89.1µM* | 15.5% | 3.0% | 44.7µM* | -0.8%
CN1CCN(c2ccc(C(=O)c3ccc(Br)cc3)cc2[N+](=O)[O-])CC1 | 39.8µM* | 22.4µM* | ? | -24.6% | 44.7µM* | -0.8%
SMILES | BAZ2B block | JMJD2A Tudor | HP1b binding inh | L3MBTL1 inh | G9a block | GLS inhibitor
CCOC(=O)CC1(C)NC(C(=O)O)C(C)(C)S1 (configuration not stated) | · | 5.01µM* | -12.8% | · | · | 20.6%
Clc1ccc(C2Nc3cccc4cccc(c34)N2)cc1 | ? | ? | -19.0% | -24.6% | 35.5µM* | 5.6%
Cc1ccc(Nc2nc(C(=O)NCCCN3CCOCC3)cs2)cc1 | 9.3% | ? | 12.2% | -10.3% | 89.1µM* | 11.5%
Nc1nc(SCC(=O)c2ccc(Oc3ccccc3)cc2)n[nH]1 | -1.5% | 35.5µM* | ? | -4.2% | ? | 16.2%
O=C(COC(=O)C1CCN(S(=O)(=O)c2cc([N+](=O)[O-])ccc2Cl)CC1)Nc1ncc(Cl)cc1Cl | 31.6µM* | 25.1µM* | ? | -93.3% | -17.6%[0.501 µM] | -28.0%
COc1ccccc1N1CCN(S(=O)(=O)CCNC(=O)COc2ccc(C(C)C)cc2)CC1 | -11.5% | -19.8% | 18.6%[57 µM] | · | -14.1%[59 µM] | -1.9%
Cc1c(Cl)cccc1-n1ncc(C(=O)N2CCC(C)CC2)c1C1CCN(C(=O)OC(C)(C)C)CC1 | 3.1%[57.1 µM] | -14.6% | 20.3% | · | -30.2%[59 µM] | -7.3%
CCOC(=O)C1CCN(S(=O)(=O)c2ccc(Cl)cc2)CC1 | -3.6% | 0.7% | 11.1% | · | -4.5% | 1.7%
COc1ccc(N(Cc2cc3cccc(C)c3[nH]c2=O)C(=O)c2cccc(Cl)c2)cc1 | ? | ? | 4.9% | · | -45.3%[59 µM] | 1.7%
O=C1Cc2cc(S(=O)(=O)N3CCN(c4ccc([N+](=O)[O-])cc4)CC3)ccc2N1 | · | -31.2% | · | · | · | ·
COC(=O)c1c(NC(=O)CS(=O)(=O)c2ccc(C)cc2)sc2c1CCCCC2 | -12.2% | -24.7% | -6.7% | · | -28.8%[59 µM] | -8.1%
O=C(Nc1ccccc1)[C@@H]1[C@@H]2C(=O)N(c3ccc(F)cc3)C(=O)[C@@H]2[C@H]2C=CC=NN21 | -17.1% | -32.7% | 8.1% | 2.7% | · | -11.9%
O=C(CN1CCOCC1)Nc1nc2ccc(Br)cc2s1 | -5.4% | 1.1% | 37.6% | · | 50.1µM* | ·
Cc1ccc(NC(=O)C2CCCN2S(=O)(=O)c2ccc3nc(-c4ccccc4)[nH]c3c2)cc1F (configuration not stated) | -36.3% | ? | 29.1% | · | -28.8%[59 µM] | -8.5%
O=C(CN1C(=O)c2cccnc2Oc2ccc(Cl)cc21)Nc1cccc(C(F)(F)F)c1 | -2.4% | -11.2% | 38.7% | · | 1.1%[59 µM] | 2.4%

Screens as filed in PubChem.
